The values below come from PubChem BioAssay (NCATS).

Inconclusive results are not listed. The source made the active and inactive calls. The call rests on the fitted dose curve; in most records, active means well fitted curve in the direction sought with a large enough effect; inconclusive means small, poorly fitted or top-dose-only effect, or another doubt; inactive means no such curve, though single readings can be large; an effect the other way counts as inactive or inconclusive.

Assay [1] can be described thus: qHTS of pediatric cancer cell lines to identify multiple opportunities for drug repurposing: Primary screen for NB-EBc1 cells (AID 1347095). Further: potency means the concentration at half of the fitted maximal effect. An outline of the steps: (§1)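 Readout: CellTiter-Glo luminescence, 48 h treatment. Controls DMSO (neutral) and bortezomib 2.3 µM final (positive). Potency and efficacy taken from primary-screen concentration-response curves.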
Assay [2] in a line: qHTS of pediatric cancer cell lines to identify multiple opportunities for drug repurposing: Primary screen for U-2 OS cells (AID 1347096). Further: nearly all actives have a fitted effect of over 50% in size. Further: potency means the concentration at half of the fitted maximal effect. An outline of the steps:
(§2)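 Cells (500-1,000/well) in growth media were settled 5 h at 37 degrees C, then given compounds for 48 h. Viability was read as CellTiter-Glo luminescence. Primary runs used MIPE at 11 points (0.78 nM-46 µM) and NPC at 8 points (0.59 nM-46 µM); follow-ups used 11 points.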
In general terms: In qHTS, concentration-response curves come from the screen itself.

A short description of assay [3]: qHTS of pediatric cancer cell lines to identify multiple opportunities for drug repurposing: Primary screen for Saos-2 cells (AID 1347097). Further: nearly all actives have a fitted effect of over 40% in size. Further: potency means the concentration at half of the fitted maximal effect. An outline of the steps: as §1
The nature of assay [4]: qHTS of pediatric cancer cell lines to identify multiple opportunities for drug repurposing: Primary screen for SK-N-SH cells (AID 1347098). Further: nearly all actives have a fitted effect of over 65% in size. Further: potency means the concentration at half of the fitted maximal effect. An outline of the steps:
(§3)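 Cells (500-1,000/well) rested 5 h, then received compounds for 48 h; metabolically active cells were measured by CellTiter-Glo luminescence. Final concentrations spanned up to 46 µM (MIPE, 11-point) or 0.59 nM-46 µM (NPC, 8-point) in primary screens, 11-point in follow-ups.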

A short description of assay [5]: qHTS of pediatric cancer cell lines to identify multiple opportunities for drug repurposing: Primary screen for NB1643 cells (AID 1347099). Further: nearly all actives have a fitted effect of over 50% in size. Further: potency means the concentration at half of the fitted maximal effect. An outline of the steps:
as §1

Assay [6] is described as follows: qHTS of pediatric cancer cell lines to identify multiple opportunities for drug repurposing: Primary screen for LAN-5 cells (AID 1347100). Further: potency means the concentration at half of the fitted maximal effect. An outline of the steps: as §2
Assay [7] is described as follows: qHTS of pediatric cancer cell lines to identify multiple opportunities for drug repurposing: Primary screen for OHS-50 cells (AID 1347103). Further: nearly all actives have a fitted effect of over 40% in size. Further: potency means the concentration at half of the fitted maximal effect. An outline of the steps: as §3
Assay [8] in a line: qHTS of pediatric cancer cell lines to identify multiple opportunities for drug repurposing: Primary screen for RD cells (AID 1347104). Further: nearly all actives have a fitted effect of over 55% in size. Further: potency means the concentration at half of the fitted maximal effect. An outline of the steps:
as §1

Assay [9] in a line: qHTS of pediatric cancer cell lines to identify multiple opportunities for drug repurposing: Primary screen for MG 63 (6-TG R) cells (AID 1347105). Further: nearly all actives have a fitted effect of over 50% in size. Further: potency means the concentration at half of the fitted maximal effect. A digest of the protocol: as §1
Assay [10] in a line: qHTS of pediatric cancer cell lines to identify multiple opportunities for drug repurposing: Primary screen for control Hh wild type fibroblast cells (AID 1347106). Further: nearly all actives have a fitted effect of over 55% in size. Further: potency means the concentration at half of the fitted maximal effect. A digest of the protocol:
as §2

The nature of assay [11]: qHTS of pediatric cancer cell lines to identify multiple opportunities for drug repurposing: Primary screen for Rh41 cells (AID 1347108). Further: nearly all actives have a fitted effect of over 70% in size. Further: potency means the concentration at half of the fitted maximal effect. A digest of the protocol:
as §1

Assay [12] is described as follows: qHTS of pediatric cancer cell lines to identify multiple opportunities for drug repurposing: Confirmatory screen for NB1643 cells (AID 1347109). Further: nearly all actives have a fitted effect of over 45% in size. Further: potency means the concentration at half of the fitted maximal effect. An outline of the steps:
as §2

Assay [13] is described as follows: qHTS of pediatric cancer cell lines to identify multiple opportunities for drug repurposing: Confirmatory screen for A673 cells (AID 1347110).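 Further: cells exposed to compound for 48 h before the viability read; nearly all actives have a fitted effect of over 65% in size.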 Further: potency means the concentration at half of the fitted maximal effect. An outline of the steps:
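qHTS titration format: primary MIPE 0.78 nM-46 µM (11 pts), NPC 0.59 nM-46 µM; confirmation 11 pts. 48 h, CTG luminescence.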

Assay [14] in a line: qHTS of pediatric cancer cell lines to identify multiple opportunities for drug repurposing: Confirmatory screen for SK-N-MC cells (AID 1347111).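 Further: cells exposed to compound for 48 h before the readout; nearly all actives have a fitted effect of over 70% in size.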 Further: potency means the concentration at half of the fitted maximal effect. A digest of the protocol:
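Metabolically active cells were quantified by ATP-dependent luminescence (CellTiter-Glo, 15 min at room temperature) following 48 h treatment. Cells had been plated at 500-1,000 per well and settled for 5 h beforehand.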

The nature of assay [15]: qHTS of pediatric cancer cell lines to identify multiple opportunities for drug repurposing: Primary screen for Rh30 cells (AID 1347107). Further: nearly all actives have a fitted effect of over 75% in size. Further: potency means the concentration at half of the fitted maximal effect. A digest of the protocol:
as §2

Assay [16] can be described thus: qHTS of pediatric cancer cell lines to identify multiple opportunities for drug repurposing: Primary screen for Rh18 cells (AID 1347102). Further: nearly all actives have a fitted effect of over 65% in size. Further: potency means the concentration at half of the fitted maximal effect. An outline of the steps: as §2
Assay [17] can be described thus: qHTS of pediatric cancer cell lines to identify multiple opportunities for drug repurposing: Primary screen for BT-12 cells (AID 1347101). Further: nearly all actives have a fitted effect of over 25% in size. Further: potency means the concentration at half of the fitted maximal effect. A digest of the protocol: as §3
A short description of assay [18]: qHTS of pediatric cancer cell lines to identify multiple opportunities for drug repurposing: Confirmatory screen for BT-12 cells (AID 1347112). Further: nearly all actives have a fitted effect of over 55% in size. An outline of the steps: as §2
The nature of assay [19]: qHTS of pediatric cancer cell lines to identify multiple opportunities for drug repurposing: Confirmatory screen for LAN-5 cells (AID 1347113). Further: nearly all actives have a fitted effect of over 65% in size. An outline of the steps: as §2

In the case of `NC(=O)Nc1cc(-c2ccc(CN3CCOCC3)cc2)sc1C(N)=O`, the Potency is 0.235 µM (active) in assay [1]; 18.7 µM (active) in assay [2]; 2.35 µM (active) in assay [3]; 1.36 µM (active) in assay [4]; 0.0296 µM (active) in assay [5]; 0.0332 µM (active) in assay [6]. The Potency in assay [7] was 0.217 µM (active); in assay [8], 8.33 µM (active); in assay [9], 11.8 µM (active); in assay [11], 7.43 µM (active); in assay [12], 0.414 µM (active); in [13], 11.7 µM (active). The Potency in assay [14] is 0.657 µM (active). Besides, in assay [10], the Potency entry is “inactive”.
For the molecule `COc1cc2c(cc1O)CCC1C2CC[C@@]2(C)C1CC[C@@H]2O` (some centres not stated), the Potency was 0.526 µM (active) in assay [1], 1.05 µM (active) in [3] and 7.69 µM (active) in assay [7]. The Potency result in [2], in assay [6], in assay [10] and in assay [15] was “inactive” each time.
`Nc1nc(=O)n([C@H]2C[C@H](O)[C@@H](CO)O2)cc1F`: the Potency in [1] is 3.72 µM (active). Also, the Potency result in assay [2], in assay [3], in assay [4], in assay [5], in assay [16] and in [9] was “inactive” throughout. Besides, the Potency result in [10], in [15] and in assay [11] was “inactive” in each case.
`CN[C@H](CC(C)C)C(=O)N[C@H]1C(=O)N[C@@H](CC(N)=O)C(=O)N[C@@H]2C(=O)N[C@H]3C(=O)N[C@H](C(=O)N[C@H](C(=O)O)c4cc(O)cc(O)c4-c4cc3ccc4O)[C@H](O)c3ccc(c(Cl)c3)Oc3cc2cc(c3O[C@@H]2O[C@H](CO)[C@@H](O)[C@H](O)[C@@H]2O[C@H]2C[C@](C)(N)[C@H](O)[C@H](C)O2)Oc2ccc(cc2Cl)[C@H]1O`: the Potency entry in assay [1], in [2], in assay [3], in assay [4], in assay [5] and in [6] was “inactive” each time. Also, the Potency entry in assay [16], in assay [7], in [8], in assay [9], in assay [10] and in assay [15] was “inactive” in each case. The Potency result in assay [11] is “inactive”.
On to `CCCCOc1ccc(C(=O)Nc2ccc(F)cc2F)cc1`, for which the Potency result in [1], in assay [2], in [3], in assay [17], in assay [16] and in assay [8] was “inactive” throughout. In addition, the Potency result in assay [9], in [10], in assay [15] and in assay [11] was “inactive” in each case.
`COc1ccc(C(C)=O)c(O)c1`: the Potency entry in assay [1], in [2], in assay [4], in assay [6], in assay [16] and in [9] was “inactive” each time. Besides, the Potency entry in assay [10], in assay [13], in assay [14], in [18] and in [19] was “inactive” in each case. Besides, the Potency in assay [3] was 1.66 µM (active); in assay [5] it was 5.26 µM (active); in assay [17] it was 6.85 µM (active); in assay [8] it was 16.6 µM (active).
Take `C=CC1=C(C(=O)O)N2C(=O)[C@@H](NC(=O)C(=NO)c3csc(N)n3)[C@H]2SC1`: the Potency entry in [1], in assay [2], in assay [3], in assay [5], in [6] and in [16] was “inactive” in each case. Besides, the Potency result in [8], in [9], in [10], in assay [15] and in assay [11] was “inactive” throughout.
For `CN[C@H]1[C@@H](O)[C@@H]2O[C@@H]3O[C@H](C)CC(=O)[C@]3(O)O[C@@H]2[C@@H](NC)[C@H]1O`, the Potency in assay [1] was 8.33 µM (active); in [2] it was 2.96 µM (active); in [3], 1.87 µM (active); in [4] it was 6.07 µM (active); in [5] it was 1.87 µM (active); in assay [6], 0.166 µM (active). The Potency was 1.18 µM (active) in [16]; 0.432 µM (active) in assay [7]; 0.59 µM (active) in assay [8]; 9.35 µM (active) in assay [9]; 3.72 µM (active) in [10]; 0.296 µM (active) in assay [15]. Besides, the Potency in assay [11] was 1.18 µM (active). In addition, the Potency result in assay [12], in assay [13], in [18] and in assay [19] was “inactive” in each case.
Consider `NC(=NCCCCCCN=C(N)N=C(N)Nc1ccc(Cl)cc1)N=C(N)Nc1ccc(Cl)cc1`, for which the Potency was 26.4 µM (active) in assay [1]; 18.7 µM (active) in assay [3]; 21.5 µM (active) in assay [4]; 5.26 µM (active) in assay [5]; 13.7 µM (active) in [17]; 20.9 µM (active) in [16]. For the same molecule, the Potency in assay [8] was 11.8 µM (active); in assay [9], 14.8 µM (active); in [10] it was 8.33 µM (active); in [15], 4.69 µM (active); in assay [11] it was 7.43 µM (active). For the same molecule, the Potency entry in assay [2] was “inactive”.
Consider `CON=C(C(=O)N[C@@H]1C(=O)N2C(C(=O)O)=C(CSC(=O)c3ccco3)CS[C@H]12)c1csc(N)n1`, for which the Potency entry in assay [1], in assay [2], in [3], in [6], in [17] and in assay [16] was “inactive” in each case. In addition, the Potency entry in assay [7], in [8], in assay [9], in assay [10] and in assay [11] was “inactive” each time. The Potency in assay [4] was 13.6 µM (active).
On to `CCc1cc(C(C)=NOCc2ccc(C3CCCCC3)c(C(F)(F)F)c2)ccc1CN1CC(C(=O)O)C1`, for which the Potency in assay [1] is 20.9 µM (active); in [5], 2.64 µM (active); in [17] it was 3.06 µM (active); in [7] it was 8.63 µM (active); in assay [8] it was 5.9 µM (active); in [12] it was 29.3 µM (active). Moreover, the Potency in assay [13] is 13.1 µM (active); in [14], 8.27 µM (active). For the same molecule, the Potency result in assay [2], in [10] and in assay [15] was “inactive” each time.
Consider `COC(=O)[C@@H]1[C@H]2C[C@@H]3c4[nH]c5ccccc5c4CCN3C[C@@H]2CC[C@@H]1O`, for which the Potency result in assay [1], in assay [2], in assay [3], in [6], in [16] and in [8] was “inactive” each time. Also, the Potency result in [9], in assay [10], in assay [15], in assay [11], in assay [12] and in assay [13] was “inactive” in each case. The Potency result in assay [14], in assay [18] and in [19] was “inactive” each time.
